Screening data deposited in PubChem BioAssay by National Center for Advancing Translational Sciences (NCATS).
BAZ2B inh = inhibitors of human BAZ2B bromodomain; Potency, µM (doses to about 114 µM), hits mostly inhibitors; AID 504333; actives 4.4% (n = 360,000); AlphaScreen BAZ2B-H3K14Ac peptide displacement; Q9UIF8; also: nearly all actives have a fitted effect of over 60% in size
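BAZ2B 50 nM plus b-H3(5-23)K14Ac 50 nM, PBS pH 7.4/0.01% Tween-20, 30 min RT; compound added (max 110 uM), 30 min RT; streptavidin donor/Ni-chelate acceptor beads 10 ug/mL final, 20 min dark; AlphaScreen read.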
CtBP-E1A blk = blocks the CtBP interaction with E1A. AlphaScreen GST-E1A/His-CtBP binding, 1536-well; active compounds read low. activity change, % (concentration not given with the values). actives 0.49% (n = 340,000); in the data active = activity change below about -65%; inconclusive = mostly about -30% to -63%
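In 5 uL wells, 23 nL compound meets equimolar GST-E1A and His-CtBP (5X stock 125 nM each) for 2 h, 37 °C. Beads (5X, 50 ug/mL) then 1 h, 37 °C, dark.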
JMJD2A Tudor inh = blocks the human JMJD2A Tudor domain; AID 504339; Potency, µM (highest dose often 114 µM), most hits filed as inhibitors; AlphaScreen JMJD2A-Tudor / H3K4me3 peptide binding; actives 4.4% (n = 390,000); O75164; also: nearly all actives have a fitted effect of over 50% in size
HP1b binding inh = blocks HP1-beta chromodomain binding to methylated histone tails; AlphaScreen HP1-beta / biotin-H3K9me3 peptide binding; Potency, µM (highest dose often 114 µM), most hits filed as inhibitors; AID 540317; actives 0.56% (n = 390,000); also: nearly all actives have a fitted effect of over 70% in size
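AlphaScreen: HP1-beta (50 nM) preformed 30 min with biotin-H3(1-18)K9me3 peptide (50 nM) in PBS pH 7.4, 0.01% Tween-20. Compound added for 30 min at RT, then streptavidin donor/nickel chelate acceptor beads (10 ug/mL) for 30 min.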
G9a inh = blocks human histone lysine methyltransferase G9a; Q96KQ7; G9a H3K9 monomethylation, AlphaScreen, 2 h; Potency, µM (top dose mostly 102 µM), hits mostly inhibitors; actives 8.8% (n = 350,000); AID 504332; also: nearly all actives have a fitted effect of over 75% in size
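Readings reflect AlphaScreen signal from monomethyl-H3K9 antibody detection. HMT at 20 nM; substrate b-H3K9 500 nM; cofactor SAM 20 uM; 2 h RT reaction; compounds tested as titrations in qHTS with 15 min preincubation.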
Six1-Eya2 inh = blocks human Six1 binding to Eya2. Q15475+O00167. AlphaScreen GST-Six1/His-Eya2 binding, biochemical; active compounds read low. activity change, % (test concentration not listed). actives 0.56% (n = 360,000); in the data active = activity change below about -65%; inconclusive = mostly about -30% to -63%
Target sequence (O00167 whole entry, looked up): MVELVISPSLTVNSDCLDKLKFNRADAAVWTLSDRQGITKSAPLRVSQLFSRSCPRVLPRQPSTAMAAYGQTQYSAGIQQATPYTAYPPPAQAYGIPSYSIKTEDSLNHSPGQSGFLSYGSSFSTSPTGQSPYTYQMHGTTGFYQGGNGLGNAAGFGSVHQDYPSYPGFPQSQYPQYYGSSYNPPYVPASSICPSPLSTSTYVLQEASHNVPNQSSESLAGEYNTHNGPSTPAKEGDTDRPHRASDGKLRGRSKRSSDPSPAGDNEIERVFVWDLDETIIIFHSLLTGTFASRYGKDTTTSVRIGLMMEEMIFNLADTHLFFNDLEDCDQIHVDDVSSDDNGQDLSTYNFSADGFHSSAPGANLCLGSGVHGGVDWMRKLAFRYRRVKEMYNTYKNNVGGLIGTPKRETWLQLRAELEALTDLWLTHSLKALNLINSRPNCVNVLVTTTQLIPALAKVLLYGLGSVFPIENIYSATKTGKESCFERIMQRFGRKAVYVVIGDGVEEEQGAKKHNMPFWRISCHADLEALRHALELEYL
Target sequence (Q15475 whole entry, looked up): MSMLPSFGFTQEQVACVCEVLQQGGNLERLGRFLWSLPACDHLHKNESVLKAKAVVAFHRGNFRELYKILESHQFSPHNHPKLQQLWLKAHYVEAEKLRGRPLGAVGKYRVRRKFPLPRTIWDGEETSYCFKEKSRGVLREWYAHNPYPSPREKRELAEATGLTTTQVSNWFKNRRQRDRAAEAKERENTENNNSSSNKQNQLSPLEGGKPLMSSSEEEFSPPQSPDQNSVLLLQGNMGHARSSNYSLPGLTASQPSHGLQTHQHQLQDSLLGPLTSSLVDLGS
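Six1/Eya2 binding was read as AlphaScreen signal after compounds were pinned into GST-Six1 plus His-tagged Eya2 (5X stock 250/500 nM) in pH 8.0 Tris/NaCl/TCEP buffer, beads added, then incubated 1 h, 37 C, dark.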
A number is an active result; n = inactive; u = inconclusive; x = no result given; ! = not confirmed by another sample; [ ] = dose if it differs, or a comment. In the library only some 10% were active in any assay of this set; here they are far more common. Unless noted, calls follow the shape of the dose curve; as a rule, active = well fitted inhibition curve with a large enough effect; inconclusive = small, poorly fitted or top-dose-only effect; inactive = no such curve, though single readings can be large or run the other way.

SMILES	BAZ2B inh	CtBP-E1A blk	JMJD2A Tudor inh	HP1b binding inh	G9a inh	Six1-Eya2 inh
COc1cccc(C2/C(=C(/O)c3ccccc3)C(=O)C(=O)N2CCCC(=O)O)c1 (configuration not stated)	u	n	50.1µM	n	u	n
CC(=O)/C=C/c1ccc(C)o1	n	n	n	n	u	n
COc1ccc(S(=O)(=O)Nc2ccc3c(c2)CCC3)cc1	n	n	10µM	n	n	n
COc1ccc(C)cc1NC(=O)C1CCN(S(=O)(=O)c2c(C)noc2C)CC1	n	n	n	n	n	n
CSc1nsc(SC)c1NC(=O)OCc1ccccc1	n	n	n	n	40µM	n
Cc1cccc(S(=O)(=O)N/N=c2\sc3ccccc3n2C)c1	n	n	n	n	u	n
CCC(=O)Nc1c(C)nn(-c2ccc(C)c(C)c2)c1C	n	n	n	n	28µM	n
Cc1ccc(NC(=O)c2ccc(NC(=O)N3CCSc4nc(C)cc(C)c43)cc2)c(Cl)c1	n	x	n	n	n	x
CSc1nncn1/N=C/c1ccc([N+](=O)[O-])cc1	n	n	n	n	n	n
CCC(=O)NC(=S)Nc1ccc(NC(=O)COc2ccc(Cl)c(C)c2)cc1	n	n	n	n	n	n
O=C(Nc1ccc(Cl)cc1C(F)(F)F)C(Sc1cccc[n+]1[O-])c1ccccc1 (configuration not stated)	u	n	n	n	x	n
CC(=O)OCCCN(C)CC/C=C1/c2ccccc2CSc2ccccc21	x	n	n	n	x	n
CCN(CC)Cc1ccccn1	n	n	n	n	x	n
COc1ccccc1C1c2ccc3ccccc3c2Oc2ncn(CCN(C)C)c(=N)c21 (configuration not stated)	n	n	u	n	u	n
Cc1cccc(C(=O)N/C(=C/c2ccco2)C(=O)N2CCCCCC2)c1	n	n	n	n	40µM	n
Cc1ccc(-n2cc(-c3ccccc3)c3c(N4CCCCC4)ncnc32)cc1	n	x	n	n	n	x
CCOc1ccc(Nc2oc(/C=C/c3cccc(OC)c3)nc2C#N)cc1	n	x	n	n	n	x
COc1ccc(N(CC(=O)Nc2cccc(C(C)=O)c2)S(=O)(=O)c2ccccc2)c(OC)c1	u	x	n	n	3.16µM	x
O=C(CCCn1c(=O)[nH]c2ccccc2c1=O)Nc1ccc(F)cc1	n	n	n	n	n	n
Cn1c(SCc2cccc(F)c2)nnc1-c1ccccn1	70.8µM	n	79.4µM	n	n	n
COc1cccc(CN(C)C(=O)c2ccc(Oc3ccccc3)cc2)c1OC	n	n	n	n	n	n
O=C(Oc1ccc(C(=S)N2CCOCC2)cc1)c1ccccc1[N+](=O)[O-]	n	n	n	n	x	u
O=C(Nc1cc([N+](=O)[O-])ccc1Cl)c1ccc2c(c1)OCO2	n	n	n	n	x	n
C/C(O)=C(/C#N)c1nc2ccccc2[nH]1	u	n	n	n	10µM	n
CCN1CCN(CCCNC(=O)c2ccc(/C=C3/Sc4ccccc4N(Cc4ccccc4F)C3=O)cc2)CC1	u	n	40µM	n	u	n
SMILES	BAZ2B inh	CtBP-E1A blk	JMJD2A Tudor inh	HP1b binding inh	G9a inh	Six1-Eya2 inh
CCCCN=C1NN=C(c2ccc3c(c2)OCCO3)CS1	x	n	n	n	44.7µM	n
Cc1nc2ccccn2c1C(O)(c1ccccc1)c1ccccc1	x	x	n	x	x	x
S=C(NN=Cc1ccccn1)N(Cc1ccccn1)Cc1ccccn1	x	-94	20µM	u	x	-91
COc1cc(C(=S)N2CCOCC2)cc(OC)c1OC(=O)c1ccccc1Cl	x	n	x	x	x	n
Cc1nn(CC(=O)OC(C)C(=O)Nc2ccccc2[N+](=O)[O-])c(C)c1[N+](=O)[O-] (configuration not stated)	n	n	n	n	79.4µM	n
CC(C)c1nn2c(=O)cc(COC(=O)c3ccccc3NC(=O)COc3ccccc3)nc2s1	n	x	n	n	n	x
CC(=O)c1ccc(NC(=O)C2=CC(c3ccc(C)cc3)=NS(=O)(=O)N2C)cc1	u	x	u	n	14µM	x
Cc1csc(NC(=O)c2ccc3ccccc3n2)n1	n	n	u	n	n	n
Cc1ccccc1C(=O)NNC(=O)c1ccc2nc[nH]c2c1	n	n	n	n	n[0.501 µM]	n
O=C(COC(=O)c1ccc(F)cc1Cl)NCc1ccco1	50.1µM	n	50.1µM	u	u	n
CCS(=O)(=O)N1CCN(Cc2ccc([N+](=O)[O-])cc2)CC1	50µM	n	5.6µM	u	u	n
CCOc1ccc(NC(=S)NCc2ccc3c(c2)OCO3)cc1	u	n	n	n	10µM	n
Nc1ccccc1SCC(=O)Nc1nccs1	n	n	n	n	u	n
O=C(NC1(Cc2ccccc2)CCN(CCCc2ccccc2)C1=O)c1ccccc1 (configuration not stated)	n	n	n	n	n[2.33 µM]	n
Oc1ccc(/C=N/n2c(-c3ccccc3)n[nH]c2=S)cc1	n	n	20µM	n	n[0.501 µM]	n
O=C(/C=C/c1ccccc1)NCCCNC(=O)/C=C/c1ccccc1	n	n	n	n	n	n
Cc1cnc(SCCc2ccncc2)nc1C	n	x	x	x	8.9µM	x
O=c1cc[nH]c2c(C(F)(F)F)cccc12	n	n	n	n	n	n
CC(C)OCCCNc1ncnc2sc3c(c12)CCCC3	n	x	n	n	n	x
O=C(c1cc2nc(-c3ccco3)cc(C(F)(F)F)n2n1)N1CCCCCC1	x	n	n	n	u	n
Oc1ccc2ccccc2c1CN1CCN(c2ccccc2)CC1	n	n	n	n	u	n
COc1ccc(NC(=O)c2c(NCc3ccc(C)o3)sc3c2CCCCC3)c(OC)c1	n	x	50.1µM	n	n	x
CC(C)(C)c1ccc(C(=O)NC(=S)NCC2CCCO2)cc1 (configuration not stated)	n	n	n	n	40µM	n
O=C(CCC(=O)c1cccs1)Nc1ncccc1O	56.2µM	n	u	n	u	n
CCN(c1ccccc1)S(=O)(=O)c1ccc(NC(=O)c2cc(=O)c3ccc(C)c(C)c3o2)cc1	n	x	n	n	n	x
FC(F)Oc1ccc(NC(=S)NCCc2ccccn2)cc1	n	n	n	n	n	n
N#CC1=C(N)N=C(SCc2cccc3ccccc23)C(C(N)=O)C12CCCCC2 (configuration not stated)	u	n	56µM	n	45µM	n
